Assay outcomes from PubChem BioAssay.
In the library only some 1.4% were active in any assay of this set; here they are far more common.
Polio RdRp inh = inhibitors of poliovirus RNA polymerase binding and polymerization; P03300; poliovirus polymerase elongation, fluorescence polarization; stronger effect = lower value; % elongation, % (compound at 16.7 µg/mL); 150,000 tested, 0.66% active; AID 588519; in the data active = % elongation below about 90%
Target sequence (P03300 1749-2209 limits assumed): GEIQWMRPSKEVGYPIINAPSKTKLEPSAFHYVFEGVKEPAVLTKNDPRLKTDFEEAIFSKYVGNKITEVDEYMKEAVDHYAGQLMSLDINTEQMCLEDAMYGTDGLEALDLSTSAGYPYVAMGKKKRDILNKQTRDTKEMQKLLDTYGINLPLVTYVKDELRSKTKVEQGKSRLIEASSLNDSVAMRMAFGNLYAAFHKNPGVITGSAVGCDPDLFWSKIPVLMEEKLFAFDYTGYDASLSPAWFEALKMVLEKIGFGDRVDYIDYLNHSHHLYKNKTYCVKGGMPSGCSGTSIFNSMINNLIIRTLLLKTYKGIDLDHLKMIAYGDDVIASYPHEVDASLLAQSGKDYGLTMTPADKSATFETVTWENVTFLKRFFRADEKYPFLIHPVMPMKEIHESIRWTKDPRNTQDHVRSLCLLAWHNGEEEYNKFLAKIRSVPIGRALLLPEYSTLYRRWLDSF
Mtb MbtI inh = blocks the Mycobacterium tuberculosis siderophore enzyme MbtI. inhibition, % (no concentration beside the values). P9WFX0. purified MbtI enzyme, fluorescence intensity read-out. AID 493033. 100,000 tested, 0.89% active; in the data active = inhibition mostly above about 56%, no sharp cut-off; inactive = mostly below about 77%
Mtb MenB inh = Mtb MenB enzyme inhibition; P9WNP5; MenB enzyme assay, absorbance read-out; inhibition, % (concentration not given with the values); 100,000 tested, 0.43% active; AID 540299; in the data active = inhibition above about 21%, passing the limit was not always enough
AID504770 = growth inhibitors of E. coli YBA685 in a screen for V. cholerae RctB (chromosome II replication) inhibitors; E. coli YBA685 rctB-dependent plasmid, OD600 growth, 3 h; stronger effect = lower value; z-score (concentration not given with the values); 130,000 tested, 0.27% active; AID 504770; in the data active = z-score below about -2, passing the limit was not always enough
* = called active by the depositor; x = no result given; ! = not active in a repeat.

SMILES	Polio RdRp inh	Mtb MbtI inh	Mtb MenB inh	AID504770
Fc1cccc(Nc2nc(Cl)nc(Cl)n2)c1	98	2	48*	-0.55
CC(C)(C)C1=Nn2c(nnc2-c2ccccc2)SC1	93	64*	-1	-0.4
COc1ccc2c(c1)C(C(C#N)C#N)C(C#N)=C(N)O2 (stereo not drawn)	x	x	x	-2.4*
Clc1ccc(C2=NNC(=NCc3ccc4c(c3)OCO4)SC2)cc1	85*	47	-29	-0.7
Cc1cccc(O)c1O	102	86*	-14	0
C=CCC(NCCc1ccccc1)c1ccco1 (stereo not drawn)	104	x	9	-1.1
[N-]=[N+]=c1c(=O)ccc2c(=O)c3ccccc3c(=O)c1=2	82*	-3	-45	-6.3*
Cn1c(SCc2cnc(-c3ccccc3)s2)nnc1C1COc2ccccc2O1 (stereo not drawn)	102	-11	-8	0.05
O=C(O)C1CSC(c2ccncc2)=N1 (stereo not drawn)	101	17	90*	0.85
COc1ccc(NC(=O)C2CCN(C(=O)/C=C/c3ccccc3)CC2)cn1	102	8	5	-0.5
CCOc1ccc(NC(=O)Cn2c(=O)n(CC(=O)NCCc3ccccc3)c(=O)c3sccc32)cc1	81*	x	x	x
COC(=O)c1sc(N)c(C(=O)OC)c1COC(=O)c1cc(S(N)(=O)=O)ccc1OC	x	6	-12	-0.15
Cc1ccc(S(=O)(=O)c2ccc(C)cc2)cc1	104	-12	-10	-0.75
COc1ccc(CC(=O)NC2CCN(CC(=O)c3ccc(F)cc3)CC2)cc1OC	100	-2	-51	1.4
NC(=O)CSc1nnc(C2CC2)n1C1CC1	104	-2	-13	-0.15
O=c1cc(O)c2ccccc2[nH]1	101	55	-155	-0.85
Cc1nn(Cc2ccc(C(=O)Sc3ccc(C(F)(F)F)cn3)o2)c(C)c1Br	104	86*	9	0.55
Cc1ccccc1N1C(=O)NC(=O)/C(=C\C=C\c2ccco2)C1=O	104	66*	-129	-0.75
COc1cc2c(cc1OC)CC(C(=O)O)NC2 (stereo not drawn)	103	-2	32*	1
CC(C)CNc1n[nH]c(=S)s1	99	96*	-33	-0.1
COc1ccccc1CNC(=O)CSc1ncc2c(n1)-c1cc(Cl)ccc1N(Cc1ccccc1)S2(=O)=O	-5.0*	x	x	x
CCOC(=O)c1ccc(N=C=S)cc1	95	9	8	-2.2*
CN1C(=O)/C(=C/c2cn(CC(=O)N3CCCC3)c3ccccc23)C(=O)NC1=S	99	-8	-5	-0.35
O=C(O)CCCC(=O)Nc1ccc(C(=O)N2CCCCC2)cc1	102	-2	33*	1.6
O=C1c2ccccc2C(=O)c2c1ccc(O)c2O	98	0	3	0.5
SMILES	Polio RdRp inh	Mtb MbtI inh	Mtb MenB inh	AID504770
CC(Sc1ccccn1)C(=O)Nc1ccccc1 (stereo not drawn)	102	94*	-42	0.35
CC(=O)C1=C(c2ccc(Cl)c(Cl)c2)N(C(C)=O)n2c(C)nnc2S1	89	x	x	x
Cc1ccc(CN2C(=O)CCC2(C)C(=O)NCCC(C)C)cc1 (stereo not drawn)	104	-2	-20	0.9
CC1=C(/C=C/C(C)=C/C=C/C(C)=C\C(=O)O)C(C)(C)CCC1	101	-12	50*!	-0.05
S=C(c1c[nH]c2ccccc12)N1CCCC1	102	-2	-30	0.25
CCc1cc(C(=O)O)c(SSc2sc(CC)cc2C(=O)O)s1	76*	102*	-19	-0.45
CC(C)(C)OC(=O)N1Cc2ccccc2CC1C(=O)NCc1cccs1 (stereo not drawn)	x	x	x	2.4
CC(C)n1c(SCC(=O)Nc2ccccc2)nc2ccccc2c1=O	97	-5	-8	0.75
COC(=O)N(c1ccccc1)P1(=S)OCCO1	96	102*	37*	1.1
Cc1ccc(/C=C2/C(=O)NC(=O)N(C3CCCCC3)C2=O)cc1	99	6	3	-0.7
COc1cccc(OC(=O)CSc2nnc(-c3ccc4c(c3)OCO4)o2)c1	87*	x	x	x
CCC(CC)NC(=O)CSc1nnc(-c2ccc(C)cc2)n1N	78*	92	-39	-0.5
O=C(Nc1ccc(N2CCOCC2)cc1)C1=NCCN1	63*	-7	-18	-0.55
CCc1nnc(NC(=O)c2sc(C)nc2C)s1	103	-18	-16	-0.3
O=C(OCc1nc2ccccc2s1)C1CCCCC1	101	-5	7	-0.35
O=C(O)Cn1cc(C=C2C(=O)NC(=S)NC2=O)c2ccccc21	102	100*	-55	0
CN(C)S(=O)(=O)c1ccc2oc(=S)[nH]c2c1	88*	77	-30	1.3
Nc1cccc2c1C(=O)N(C(=O)/C=C/c1cccc(F)c1)C2=O	82*	12	-36	0.3
COc1ccc(CNC2CC2)cc1	104	-6	-8	-1.8
COc1ccc(CCNC(=O)c2ccc3c(c2)N(Cc2ccccc2F)C(=O)c2ccccc2S3(=O)=O)cc1OC	110	x	x	x
COC(=O)c1c(NC(=S)NCc2ccco2)sc2c1CCC(C)C2 (stereo not drawn)	101	-3	-18	-0.05
Cc1ccc(CNC(=O)c2ccc3c(c2)NC(=O)CS3)n1C	106	-10	-8	-0.3
CN(C)c1scc(-c2ccccc2)c1C#N	x	x	x	-1.4
O=C(c1ccccc1)C1CCN(C(=O)CS(=O)(=O)c2ccc(Cl)cc2)CC1	x	x	x	2.8
Cc1ccc(C2=NC3(CCN(C(=O)C4CCCC4)CC3)NC2=O)cc1C	103	-7	-24	-0.95
SMILES	Polio RdRp inh	Mtb MbtI inh	Mtb MenB inh	AID504770
CCOc1cc(C(C#N)N2CCOCC2)ccc1OC (stereo not drawn)	x	x	x	-0.8
CC(NC(=O)Cn1[nH]c(=O)c2ccccc2c1=O)c1ccc(-n2ccnc2)cc1 (stereo not drawn)	97	-4	-9	-0.3
Nn1c(SCC(=O)NCc2ccc3c(c2)OCO3)nnc1C1CC1	104	81*	14	0.9
O=C(COc1nncc2ccccc12)NC1CCS(=O)(=O)C1 (stereo not drawn)	105	5	8	1
Cc1cccc(/C=N/NC(=O)c2ccccn2)c1O	104	-6	-78	-2.3*
COc1ccc(NC(=O)c2ccco2)cc1NC(=O)c1ccc(C)c(C)c1	104	x	x	x
O=C(Nc1sc2c(c1C(=O)Nc1cccc(Cl)c1)CCCC2)c1cccs1	77*	x	x	x
Cc1ccc(NC(=O)Cn2cc(C#N)c3ccccc32)cc1	102	3	56*	1.8
C=CCN(CC=C)C(=O)C[n+]1cccc(C(N)=O)c1	101	6	-26	0.2
CCCCOC(=O)Cn1c2ccccc2c2nc3ccccc3nc21	101	-2	14	-1.9
COc1cc(/C=C2/C(=O)NN(c3ccc(Cl)cc3)C2=O)ccc1OC(=O)c1ccco1	101	99*	-42	-0.35
COc1cccc(-c2nc(C(N)=O)c3c(n2)n(-c2cccc(OC)c2)c(=O)n3C)c1	101	10	-6	-1.5
Nn1c(=S)[nH]nc(Cc2ccco2)c1=O	73*	x	-44	-0.95
CN(CCO)c1ccc(-c2nc(-c3ccccc3)c(-c3ccccc3)[nH]2)cc1	103	-95	-42	1.2
O=C(COC(=O)/C=C/c1ccco1)Nc1ccc(Cl)cc1	100	8	-4	0.5
CCOC(=O)CSc1n[nH]c(=S)s1	101	90*	-21	0.1
NC(=S)N/N=C(/C(=O)c1ccccn1)c1ccccn1	74*	91*	-8	-0.7
CC(C)n1c(O)c(N=NC(=S)NC2CCCCC2)c2ccccc21	104	-1	-71	-2.9*
O=C(Cn1c(CCCO)nc2ccccc21)N1CCc2ccccc21	99	96*	-5	-0.2
NC1=NN=C(c2ccc3c(c2)OCCO3)CS1	98	16	15	1.1
O=C1C=CC(=O)N1c1ccc(N2CCOCC2)cc1	101	93*	-42	-0.3
